Reference: PubChem BioAssay (NCI)
This is part of a sample that, as a whole, favours compounds with a hit. Of some 83,000 tested, about 20% had one in any assay.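 For each line, cells grew in 96-well plates with the test compound present at a single concentration for 48 hours.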 A number with no mark means an inactive call. Active and inactive are the calls of the source. How the source made its calls: active means growth percent below 10; inactive means the rest.

Assays:
Experiment in all cases: NCI-60 one-dose screen, 48 h (100 = growth as untreated, 0 = no growth, -100 = all killed)
Settings in all cases: 10 µM unless noted
DU-145 prostate = system: DU-145 prostate
K-562 leukemia = system: K-562 leukemia
MALME-3M melanoma = system: MALME-3M melanoma
MDA-MB-231 breast = system: MDA-MB-231 breast
RXF 393 renal = system: RXF 393 renal
SF-268 CNS = system: SF-268 CNS
SF-295 CNS = system: SF-295 CNS
SF-539 CNS = system: SF-539 CNS
UACC-257 melanoma = system: UACC-257 melanoma
M14 melanoma = system: M14 melanoma
HCT-15 colon = system: HCT-15 colon
HT29 colon = system: HT29 colon
SNB-75 CNS = system: SNB-75 CNS
SNB-19 CNS = system: SNB-19 CNS
U251 CNS = system: U251 CNS
PC-3 prostate = system: PC-3 prostate
SK-MEL-5 melanoma = system: SK-MEL-5 melanoma
UACC-62 melanoma = system: UACC-62 melanoma
LOX IMVI melanoma = system: LOX IMVI melanoma
SK-MEL-28 melanoma = system: SK-MEL-28 melanoma

Structure (SMILES) | growth (DU-145 prostate) | growth (K-562 leukemia) | growth (MALME-3M melanoma) | growth (MDA-MB-231 breast) | growth (RXF 393 renal) | growth (SF-268 CNS) | growth (SF-295 CNS) | growth (SF-539 CNS) | growth (UACC-257 melanoma) | growth (M14 melanoma) | growth (HCT-15 colon) | growth (HT29 colon) | growth (SNB-75 CNS) | growth (SNB-19 CNS) | growth (U251 CNS) | growth (PC-3 prostate) | growth (SK-MEL-5 melanoma) | growth (UACC-62 melanoma) | growth (LOX IMVI melanoma) | growth (SK-MEL-28 melanoma)
COC(=O)[C@]1(C)CC[C@]2(C)CC[C@]3(C)C(=CC(=O)[C@@H]4[C@@]5(C)CCC(=O)NC(C)(C)[C@@H]5CC[C@]43C)[C@@H]2C1 | -24.1% [100 µM] (active) | 4.37% [100 µM] (active) | -76.4% [100 µM] (active) | -80.2% [100 µM] (active) | -85.5% [100 µM] (active) | -55.3% [100 µM] (active) | -70.6% [100 µM] (active) | -85% [100 µM] (active) | -30.3% [100 µM] (active) | -39.1% [100 µM] (active) | -19.6% [100 µM] (active) | -55% [100 µM] (active) | -83.3% [100 µM] (active) | -89.8% [100 µM] (active) | -89.2% [100 µM] (active) | -65.8% [100 µM] (active) | -94% [100 µM] (active) | -88.9% [100 µM] (active) | -97.7% [100 µM] (active) | -67.3% [100 µM] (active)
C/C=C/C1OC23CCCCC2C(C#N)(C(=N)O3)C1(C#N)C#N (stereo not given) | 95.1% | 94.7% | 99% | 110% | 116% | 97.6% | 110% | 98.2% | 93.3% | 92.8% | 85% | 109% | 85.9% | 101% | 102% | 98.1% | 99.1% | 87% | 81.9% | 109%
O=C(NNc1ccc(-c2ccccc2)nn1)c1ccccc1 | 104% | 92.2% | 100% | 97.4% | 110% | 95% | 94.3% | 102% | 103% | 98.8% | 103% | 107% | 71% | 95.4% | 101% | 102% | 102% | 96.6% | 98.9% | 105%
CNC(=O)c1cc(Oc2cccc3nc(NC(=O)Nc4cc(C(F)(F)F)cc(C(F)(F)F)c4)ccc23)ccn1 | 45.4% | 71.9% | 21.3% | 23.3% | 27.5% | 36.1% | 30.3% | 38.9% | 57.7% | 35.5% | 71.1% | 16% | -23.7% (active) | 38.8% | -34.9% (active) | 52.8% | 59.9% | 41.4% | 12.7% | 33.2%
Cn1cc(-c2noc(C(=O)c3cn(C)c4ncc(Br)cc34)n2)c2ccccc21 | 100% | 102% | 80.5% | 79.1% | 104% | 94.6% | 101% | 87.1% | 96.7% | 99.4% | 97.7% | 105% | 77.9% | 96.6% | 93.8% | 92.3% | 95.6% | 89.3% | 96.8% | 101%
Cc1cnc(N)nc1OCCNC(=O)c1cccc(-c2ccc(S(=O)(=O)Nc3ccc4c(c3)N(C(=O)C3CC3)CCC4)cc2)c1 | 90.2% | 58.8% | 120% | 89.5% | 88.3% | 74.5% | 77.9% | 92% | 84.1% | 80.1% | 96.4% | 80.5% | 57.3% | 75.5% | 88.4% | 53.5% | 23.8% | 48.1% | 88.5% | 88.6%
COc1ccccc1S(=O)Nc1ccccc1 (stereo not given) | 116% | 104% | 86.2% | 92.5% | 100% | 100% | 98.5% | 109% | 78.4% | 111% | 102% | 91.4% | 87.4% | 99.5% | 91% | 87.2% | 96.8% | 94.1% | 99.4% | 114%
CCCCCn1c(C)cc(/C=C\c2ccc3cc(C)ccc3[n+]2C)c1C | -52.3% (active) | 9.64% (active) | -67.5% (active) | -46.8% (active) | -60.8% (active) | -61% (active) | -90.9% (active) | -85.8% (active) | -99.1% (active) | -71.2% (active) | -12% (active) | -61.8% (active) | -94.4% (active) | -89.8% (active) | -93.9% (active) | -47.9% (active) | -95.7% (active) | -89.8% (active) | -72.4% (active) | -87.1% (active)
